# Assay results: PubChem BioAssay (NCI)
# Values joined by “and” are separate entries in the source; they are usually repeats but may differ in a detail not shown here. Equal entries are not always repeated. Compounds without any hit were thinned out: in the full panel of roughly 79,000, 15% have a hit. Values without a mark were called inactive. Active and inactive are the calls of the source. Cut-off read from the data, not from the text of the source: active = growth inhibition above about 70%; inactive = the rest.
# Key:
# [1] = NCI Yeast Anticancer Drug Screen. Data for the rad50 strain (AID 155);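 note: 0% = growth of vehicle-only cultures of the same strain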; conditions: S. cerevisiae rad50 strain growth inhibition, hits give high values
# Outline: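 Readout: growth inhibition relative to vehicle-treated cultures. Compound exposure was carried out in a genetically defined yeast strain deficient in DNA damage repair.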
# [2] = NCI Yeast Anticancer Drug Screen. Data for the mec2-1 strain (AID 157); conditions: S. cerevisiae mec2-1 strain, hits give high values
# Outline: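 Vehicle-treated cultures served as reference for growth inhibition of compound-exposed mec2-1 yeast.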
# [3] = NCI Yeast Anticancer Drug Screen. Data for the sgs1 mgt1 strain (AID 161);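 note: 0% = growth of cultures given vehicle only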; conditions: S. cerevisiae sgs1 mgt1 strain, hits give high values
# Outline: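 Test agents were incubated with a DNA-repair-mutant yeast strain. Growth was then read and compared against vehicle-treated controls.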
# [4] = NCI Yeast Anticancer Drug Screen. Data for the cln2 rad14 strain (AID 165);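 note: 0% = growth equal to vehicle treated cultures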; conditions: S. cerevisiae cln2 rad14 strain, hits give high values
# Outline: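 Each compound was tested on cln2 rad14 yeast. Inhibition of growth was calculated against vehicle-exposed controls.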
# [5] = NCI Yeast Anticancer Drug Screen. Data for the bub3 strain (AID 167); conditions: S. cerevisiae bub3 mutant strain, hits give high values
# Outline: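 Readout: yeast growth inhibition, expressed relative to vehicle-only wells. The test organism is a mutant strain from a panel with lesions in DNA repair or checkpoint genes.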
# [6] = NCI Yeast Anticancer Drug Screen. Data for the mlh1 rad18 strain (AID 175); conditions: S. cerevisiae mlh1 rad18 strain growth inhibition, hits give high values
# Outline: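 Vehicle-treated cultures served as the reference for growth inhibition in a yeast strain carrying DNA damage repair alterations exposed to each compound.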
# [7] = NCI Yeast Anticancer Drug Screen. Data for the rad50EPP+ strain (AID 151);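 note: 0% = growth of vehicle-treated control cultures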; conditions: S. cerevisiae rad50 mutant strain, hits give high values
# Outline: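 In this screen, rad50EPP+ yeast were exposed to compounds. Growth inhibition was scored against vehicle-treated controls.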
# [8] = NCI Yeast Anticancer Drug Screen. Data for the mgt1 strain (AID 153); conditions: S. cerevisiae mgt1 mutant growth inhibition, hits give high values
# Outline: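 mgt1 strain exposed; growth vs vehicle control recorded as inhibition.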
# [9] = NCI Yeast Anticancer Drug Screen. Data for the rad14 strain (AID 159);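 note: 0% = growth of vehicle-treated control cultures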; conditions: S. cerevisiae rad14 strain growth inhibition, hits give high values
# Outline: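 Growth inhibition vs vehicle controls; genetically altered yeast strain (DNA damage repair defect) treated with test compounds.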
# [10] = NCI Yeast Anticancer Drug Screen. Data for the CLN2oe strain (AID 163);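 note: 0% = growth of vehicle-only control cultures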; conditions: S. cerevisiae CLN2oe strain, hits give high values
# Outline: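 Inhibition relative to vehicle-treated yeast is reported. Cells: strain with genetic alteration in cell-cycle control, grown with compound.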
# [11] = NCI Yeast Anticancer Drug Screen. Data for the wt2 strain (AID 169);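 note: 0% = growth of vehicle-treated yeast cultures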; conditions: S. cerevisiae wt2 strain growth inhibition, hits give high values
# Outline: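 Inhibition of yeast growth was determined after compound treatment, normalised to controls receiving only vehicle.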
# [12] = NCI Yeast Anticancer Drug Screen. Data for the mlh1 strain (AID 171);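 note: 0% = growth of vehicle-treated control cultures of the same strain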; conditions: S. cerevisiae mlh1 strain growth inhibition, hits give high values
# Outline: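 Vehicle-normalised growth inhibition of a repair- or checkpoint-altered yeast strain following compound treatment.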
# [13] = NCI Yeast Anticancer Drug Screen. Data for the sgs1 strain (AID 173);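 note: 0% = growth of vehicle-only control cultures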; conditions: S. cerevisiae sgs1 mutant, hits give high values
# Outline: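 Screen format: yeast with repair or checkpoint alterations, compound exposure, growth read relative to vehicle.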
# [14] = NCI Yeast Anticancer Drug Screen. Data for the rad18 strain (AID 177); conditions: S. cerevisiae rad18 mutant growth inhibition, hits give high values
# Outline: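 Test articles were incubated with altered yeast defective in DNA damage repair. Results are given as inhibition of growth versus vehicle.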
# [15] = at 5.0 µM (retest, dose inferred, filed as 0.5)
# [16] = at 50.0 µM (retest, dose inferred, filed as 5.0)
compound,measurement,setting,value
CC(C)c1ccc(O)c(=O)cc1,growth inhibition,[1]; [15],6% and 0%
same,growth inhibition,[1]; [16],42% and 28% and -1%
same,growth inhibition,[1]; at 50.0 µM,91.8% (active) and 92.7% (active) and 92.8% (active)
same,growth inhibition,[2]; [15],2% and -1%
same,growth inhibition,[2]; [16],50% and 57% and 7%
same,growth inhibition,[2]; at 50.0 µM,93.8% (active) and 94.7% (active) and 94.6% (active)
same,growth inhibition,[3]; [15],4% and 6%
same,growth inhibition,[3]; [16],42% and 31% and 1%
same,growth inhibition,[3]; at 50.0 µM,93.5% (active) and 94% (active) and 93% (active)
same,growth inhibition,[4]; [15],6% and 5% and -1%
same,growth inhibition,[4]; [16],21% and 15% and 2%
same,growth inhibition,[4]; at 50.0 µM,91.3% (active) and 90.5% (active) and 91.5% (active)
same,growth inhibition,[5]; [15],0% and -1% and -5%
same,growth inhibition,[5]; [16],48% and 56% and -2%
same,growth inhibition,[5]; at 50.0 µM,92.7% (active) and 93.3% (active) and 92.8% (active)
same,growth inhibition,[6]; [15],5% and 6% and 2%
same,growth inhibition,[6]; [16],45% and 43% and -2%
same,growth inhibition,[6]; at 50.0 µM,91.2% (active) and 92.4% (active) and 92.1% (active)
Nc1c([N+](=O)[O-])cc2c3c(cccc13)CC2,growth inhibition,[7]; at 1.2 µM,10%
same,growth inhibition,[7]; at 3.7 µM,32%
same,growth inhibition,[7]; at 11.0 µM,63%
same,growth inhibition,[7]; at 33.0 µM,74% (active)
same,growth inhibition,[7]; at 100.0 µM,71% (active)
same,growth inhibition,[8]; at 1.2 µM,5%
same,growth inhibition,[8]; at 3.7 µM,18%
same,growth inhibition,[8]; at 11.0 µM,31%
same,growth inhibition,[8]; at 33.0 µM,22%
same,growth inhibition,[8]; at 100.0 µM,39%
same,growth inhibition,[1]; at 1.2 µM,28%
same,growth inhibition,[1]; at 3.7 µM,67%
same,growth inhibition,[1]; [15],3%
same,growth inhibition,[1]; at 11.0 µM,79% (active)
same,growth inhibition,[1]; at 33.0 µM,77% (active)
same,growth inhibition,[1]; [16],81% (active)
same,growth inhibition,[1]; at 50.0 µM,87.2% (active)
same,growth inhibition,[1]; at 100.0 µM,83% (active)
same,growth inhibition,[2]; at 1.2 µM,4%
same,growth inhibition,[2]; at 3.7 µM,14%
same,growth inhibition,[2]; [15],2%
same,growth inhibition,[2]; at 11.0 µM,13%
same,growth inhibition,[2]; at 33.0 µM,25%
same,growth inhibition,[2]; [16],29%
same,growth inhibition,[2]; at 50.0 µM,27.9%
same,growth inhibition,[2]; at 100.0 µM,29%
same,growth inhibition,[9]; at 1.2 µM,11%
same,growth inhibition,[9]; at 3.7 µM,14%
same,growth inhibition,[9]; at 11.0 µM,30%
same,growth inhibition,[9]; at 33.0 µM,39%
same,growth inhibition,[9]; at 100.0 µM,54%
same,growth inhibition,[3]; [15],16%
same,growth inhibition,[3]; [16],54%
same,growth inhibition,[3]; at 50.0 µM,52.5%
same,growth inhibition,[10]; at 1.2 µM,8%
same,growth inhibition,[10]; at 3.7 µM,14%
same,growth inhibition,[10]; at 11.0 µM,17%
same,growth inhibition,[10]; at 33.0 µM,20%
same,growth inhibition,[10]; at 100.0 µM,26%
same,growth inhibition,[5]; at 1.2 µM,-4%
same,growth inhibition,[5]; at 3.7 µM,0%
same,growth inhibition,[5]; [15],-20%
same,growth inhibition,[5]; at 11.0 µM,14%
same,growth inhibition,[5]; at 33.0 µM,10%
same,growth inhibition,[5]; [16],17%
same,growth inhibition,[5]; at 50.0 µM,21.4%
same,growth inhibition,[5]; at 100.0 µM,11%
same,growth inhibition,[11]; at 1.2 µM,3%
same,growth inhibition,[11]; at 3.7 µM,10%
same,growth inhibition,[11]; at 11.0 µM,18%
same,growth inhibition,[11]; at 33.0 µM,25%
same,growth inhibition,[11]; at 100.0 µM,55%
same,growth inhibition,[12]; at 1.2 µM,5%
same,growth inhibition,[12]; at 3.7 µM,14%
same,growth inhibition,[12]; at 11.0 µM,20%
same,growth inhibition,[12]; at 33.0 µM,28%
same,growth inhibition,[12]; at 100.0 µM,53%
same,growth inhibition,[13]; at 1.2 µM,8%
same,growth inhibition,[13]; at 3.7 µM,20%
same,growth inhibition,[13]; at 11.0 µM,33%
same,growth inhibition,[13]; at 33.0 µM,45%
same,growth inhibition,[13]; at 100.0 µM,65%
same,growth inhibition,[6]; [15],12%
same,growth inhibition,[6]; [16],65%
same,growth inhibition,[6]; at 50.0 µM,77.9% (active)
same,growth inhibition,[14]; at 1.2 µM,24%
same,growth inhibition,[14]; at 3.7 µM,71% (active)
same,growth inhibition,[14]; at 11.0 µM,86% (active)
same,growth inhibition,[14]; at 33.0 µM,83% (active)
same,growth inhibition,[14]; at 100.0 µM,86% (active)
